This passage reports growth results from PubChem BioAssay (NCI).

Molecules are shown by their SMILES. The panel holds about 83,000 compounds, 20% with a hit somewhere; the sample as a whole holds those more often.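 48-hour exposure, single concentration, 96-well plates; percent growth endpoint where 0 means no net growth. Active: below 10.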 A number with no mark means an inactive call. Calls of active or inactive are those of the source.

Among the test systems are NCI-H23 lung; NCI-H226 lung; NCI-H322M lung; HOP-62 NSCLC; NCI-H460 lung; NCI-H522 lung; A549/ATCC NSCLC; 786-0 renal; COLO 205 colon; DU-145 prostate.
Assay in all cases: NCI-60 one-dose screen, 48 h (100 = growth as untreated, 0 = no growth, -100 = all killed)
What all share (settings): 10 µM

With `COc1ccc(Cn2c(C(N)=O)cc3c2-c2nc(N)ncc2CCC3)cc1`, the growth with NCI-H23 lung is 106%; in the experiment with NCI-H226 lung, 98.6%; in the experiment with NCI-H322M lung it was 89.1%; in the experiment with HOP-62 NSCLC it was 100%; in the experiment with NCI-H460 lung, 97.7%; in the experiment with NCI-H522 lung, 103%. Also, the growth is 93.7% in the experiment with A549/ATCC NSCLC, 101% in the experiment on 786-0 renal, 101% with COLO 205 colon and 99.4% with DU-145 prostate.
On to `CO/N=C(/C(=O)NC1C(=O)N2C(C(=O)O)=C(COC(N)=O)CSC12)c1ccco1` (stereo not given), for which the growth with NCI-H23 lung was 107%; with NCI-H226 lung, 109%; with NCI-H322M lung it was 100%; in the experiment on HOP-62 NSCLC, 112%; with NCI-H460 lung, 118%; in the experiment with NCI-H522 lung, 99.4%. For the same compound, the growth was 101% with A549/ATCC NSCLC, 96% in the experiment on 786-0 renal, 114% in the experiment on COLO 205 colon and 127% in the experiment on DU-145 prostate.
Turning to `Cc1ncc(-c2ccoc2)c(NC2CCCCCC2)n1`, the growth in the experiment on NCI-H23 lung was 97.9%; in the experiment with NCI-H226 lung, 103%; with NCI-H322M lung it was 80.7%; with HOP-62 NSCLC it was 102%; in the experiment on NCI-H460 lung, 106%; with NCI-H522 lung, 82.8%. In addition, the growth is 101% in the experiment with A549/ATCC NSCLC, 99.2% with 786-0 renal, 106% in the experiment on COLO 205 colon and 110% in the experiment with DU-145 prostate.
Regarding `CC(=O)N1C/C(=C/c2ccc(Cl)cc2)C(=O)/C(=C/c2ccc(Cl)cc2)C1`, the growth is -28% (active) with NCI-H23 lung; -39.5% (active) in the experiment with NCI-H226 lung; -9.19% (active) with NCI-H322M lung; -29.7% (active) in the experiment on HOP-62 NSCLC; -14.1% (active) in the experiment on NCI-H460 lung; -66.4% (active) with NCI-H522 lung. In addition, the growth is -24.6% (active) in the experiment on A549/ATCC NSCLC, -59.3% (active) in the experiment on 786-0 renal, -48.8% (active) in the experiment on COLO 205 colon and -30.5% (active) with DU-145 prostate.
Take `Cn1c([N+](=O)[O-])cnc1/C=C1\Oc2ccc(Cl)cc2C1=O`: the growth in the experiment with NCI-H23 lung is -12.7% (active); with NCI-H226 lung, -27.2% (active); in the experiment with NCI-H322M lung, 11.4%; in the experiment with HOP-62 NSCLC, -17.2% (active); in the experiment on NCI-H460 lung, -44.3% (active); in the experiment with NCI-H522 lung it was -50.3% (active). For the same compound, the growth with A549/ATCC NSCLC is -40.9% (active); in the experiment on 786-0 renal, -23.2% (active); in the experiment with COLO 205 colon, -41.6% (active); in the experiment with DU-145 prostate, -17.1% (active).
As for `CN(C)c1ccc(Cc2ccc(N(C)C)cc2Cl)c(Cl)c1`, the growth was 97% in the experiment on NCI-H23 lung; 89.4% with NCI-H226 lung; 99.3% in the experiment on NCI-H322M lung; 105% in the experiment with HOP-62 NSCLC; 98.4% with NCI-H460 lung; 80.1% in the experiment with NCI-H522 lung. The growth with A549/ATCC NSCLC was 96.5%; with 786-0 renal, 112%; with COLO 205 colon, 108%; in the experiment on DU-145 prostate, 103%.
`COc1ccc(-c2nc3sc(-c4ccccc4)c(-c4ccccc4)n3c2/C=C/C(=O)c2ccccn2)cc1`: the growth is 97.4% in the experiment with NCI-H23 lung; 84% with NCI-H226 lung; 112% with NCI-H322M lung; 134% in the experiment on HOP-62 NSCLC; 87% in the experiment with NCI-H460 lung; 6.21% (active) with NCI-H522 lung. The growth in the experiment with A549/ATCC NSCLC was 87.7%; with 786-0 renal it was 98.7%; in the experiment on COLO 205 colon it was 76.4%; with DU-145 prostate it was 96.7%.
As for `CC(=O)[C@H]1CC[C@H]2[C@@H]3CCC4=CC(=O)C=C[C@]4(C)[C@H]3CC[C@]12C`, the growth was 90% in the experiment on NCI-H23 lung; 88.4% in the experiment with NCI-H226 lung; 97% with NCI-H322M lung; 100% with HOP-62 NSCLC; 96.1% with NCI-H460 lung; 81.4% with NCI-H522 lung. For the same compound, the growth with A549/ATCC NSCLC was 94.4%; with 786-0 renal, 99.8%; in the experiment on COLO 205 colon it was 119%; with DU-145 prostate, 108%.
With `CN(C)CCCn1c(=O)c2ccccc2c2cnc3[nH]ccc3c21`, the growth in the experiment on NCI-H23 lung was 13.8%; in the experiment with NCI-H226 lung it was -0.537% (active); in the experiment on NCI-H322M lung, 9.79% (active); in the experiment with HOP-62 NSCLC, -1.44% (active); in the experiment on NCI-H460 lung, -6.21% (active); in the experiment with NCI-H522 lung it was -38.9% (active). The growth in the experiment on A549/ATCC NSCLC was 1.69% (active); in the experiment with 786-0 renal it was 15.2%; with COLO 205 colon, -31.3% (active); in the experiment with DU-145 prostate, -0.745% (active).
With `N=C(N)c1ccc(-c2ccc(-c3ccccc3)o2)nc1`, the growth was 101% in the experiment on NCI-H23 lung; 90.4% in the experiment on NCI-H226 lung; 91.7% in the experiment with NCI-H322M lung; 91.8% with HOP-62 NSCLC; 90.3% in the experiment on NCI-H460 lung; 93.8% with NCI-H522 lung. Also, the growth with A549/ATCC NSCLC is 77.8%; in the experiment with 786-0 renal, 90.7%; in the experiment on COLO 205 colon it was -13% (active); in the experiment on DU-145 prostate, 103%.
